From paper PMC4336329 (PLoS ONE, 2015)
The campaign covered roughly 310,000 compounds. About 14,000 (4.5%) showed an effect of 50% or more. Effects have a minus sign here. The full list was thinned out, with strong results kept by preference.

Target: human ether-à-go-go-related gene (hERG) potassium channel (human, UniProt Q12809)
Test: primary screen, population patch clamp on CHO cells stably expressing hERG; higher = less effect of the substance
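Note: peak tail current of the secondary pulse compared with the same well before compound.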

human ether-à-go-go-related gene (hERG) potassium channel, sequence (Q12809 whole entry, looked up): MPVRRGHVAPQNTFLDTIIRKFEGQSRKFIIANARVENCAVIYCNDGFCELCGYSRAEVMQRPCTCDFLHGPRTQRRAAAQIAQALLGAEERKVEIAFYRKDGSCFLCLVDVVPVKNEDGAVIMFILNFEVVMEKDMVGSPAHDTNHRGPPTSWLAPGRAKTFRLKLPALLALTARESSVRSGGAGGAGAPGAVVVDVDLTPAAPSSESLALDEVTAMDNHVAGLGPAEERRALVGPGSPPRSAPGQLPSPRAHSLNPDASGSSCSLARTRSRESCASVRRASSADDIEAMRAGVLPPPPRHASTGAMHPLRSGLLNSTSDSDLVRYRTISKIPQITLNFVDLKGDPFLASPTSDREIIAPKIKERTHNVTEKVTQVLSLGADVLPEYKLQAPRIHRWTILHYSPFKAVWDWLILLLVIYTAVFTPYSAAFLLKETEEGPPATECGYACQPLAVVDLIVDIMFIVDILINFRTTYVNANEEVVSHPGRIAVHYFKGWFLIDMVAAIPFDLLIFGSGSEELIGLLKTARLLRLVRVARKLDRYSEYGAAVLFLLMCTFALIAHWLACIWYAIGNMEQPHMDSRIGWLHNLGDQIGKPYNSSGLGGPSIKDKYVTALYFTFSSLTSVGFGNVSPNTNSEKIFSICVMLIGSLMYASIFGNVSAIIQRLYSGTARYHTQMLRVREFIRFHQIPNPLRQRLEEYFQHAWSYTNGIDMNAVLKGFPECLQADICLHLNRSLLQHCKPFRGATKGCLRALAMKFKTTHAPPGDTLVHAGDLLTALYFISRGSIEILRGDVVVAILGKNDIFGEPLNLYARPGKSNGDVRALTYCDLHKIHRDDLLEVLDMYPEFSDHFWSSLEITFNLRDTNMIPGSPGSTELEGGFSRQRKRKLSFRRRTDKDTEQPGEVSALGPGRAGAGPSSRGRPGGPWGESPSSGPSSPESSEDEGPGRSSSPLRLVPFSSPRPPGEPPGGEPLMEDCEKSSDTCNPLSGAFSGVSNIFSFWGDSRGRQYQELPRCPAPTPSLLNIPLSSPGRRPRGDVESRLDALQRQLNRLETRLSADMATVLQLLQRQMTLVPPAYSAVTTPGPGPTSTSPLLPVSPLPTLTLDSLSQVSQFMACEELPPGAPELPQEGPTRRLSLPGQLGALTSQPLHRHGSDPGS

Row | SMILES | hERG current change (%, negative = inhibition) at 10uM [%]
1 | O=C1COc2ccc(S(=O)(=O)NCCc3ccccc3)cc2N1 | 10.7
2 | Cc1nc2c(cc1C(=O)N/N=C/c1ccc([N+](=O)[O-])cc1)c(=O)n(C)c(=O)n2C | -12
3 | CCN(CC)S(=O)(=O)c1ccc(F)c(C(=O)OC2CC(C)OC2=O)c1 (stereo not drawn) | -2.4
4 | CCOC(=O)N1CCC(N2Cc3cccc(C(=O)Nc4ccccc4OC)c3C2=O)CC1 | -79.2
5 | COC(=O)c1c(NC(=O)c2cccc(S(=O)(=O)N3CCN(C)CC3)c2)sc(C)c1C | 13.4
6 | O=C(COC(=O)c1ccc2c(c1)S(=O)(=O)N=C1CCCCCN12)NCCc1ccc(F)cc1 | -3.75
7 | CCOC(=O)CN1C(=O)CSc2ccccc21 | 0.699
8 | CC[C@]12C=CCN3CCC4(c5cc(Br)c(OC)cc5N(C)C4[C@@](O)(C(=O)OC)[C@@H]1OC(C)=O)C32 (stereo partly drawn) | 7.6
9 | COc1cccc(N(CC(=O)N/N=C(\C)c2cccs2)S(C)(=O)=O)c1 | 6.58
10 | Cc1ccc(C(=O)NCC(=O)OCc2nnc(-c3ccc([N+](=O)[O-])cc3)o2)s1 | -67.3
11 | Fc1ccc2c(c1)nnn2C1CCN(Cc2c(Cl)cccc2Cl)CC1 | 7.11
12 | NC(=O)CC(NC(=O)c1ccc(Br)cc1)c1ccc(N2CCCCCC2)c([N+](=O)[O-])c1 (stereo not drawn) | -7.79
13 | CCOc1ccccc1/C=N/NC(=O)c1nnn(-c2nonc2N)c1CN1CCC(C)CC1 | 9.08
14 | O=C(NCc1cccc(Cl)c1)c1ccc2c(c1)SC1=NS(=O)(=O)CCN12 | -5.52
15 | O=C1[C@@H]2[C@H](C(=O)N1n1cnnc1)[C@H]1C=C[C@@H]2C1 | 11.5
16 | O=C(CSc1nc2[nH]ncc2c(=O)[nH]1)Nc1cccc([N+](=O)[O-])c1 | -19.2
17 | CN(C)c1nc(N)c([N+](=O)[O-])c(NCc2ccccc2)n1 | 4.16
18 | C=CCn1c(CSc2nnc(-c3ccccc3)n2C)n[nH]c1=S | 16.7
19 | CN(C)C=NC(=O)c1ccc(N2CCN(c3ncc(C(F)(F)F)cc3Cl)CC2)cc1 | 7.74
20 | O=C(CCCN1C(=O)/C(=C/c2ccc(F)cc2)SC1=S)NCCCn1ccnc1 | -71
21 | Nc1c(N2CCCC2)c2ccccc2oc1=O | 2.82
22 | Cc1cc(Oc2ccc(=O)n(C)n2)nc(SCc2ccccc2)n1 | 25.7
23 | CCOC(=O)c1c(CN2CCCCC2)n(C)c2cc(Br)c(OC)cc12 | -31.7
24 | O=C(N/N=C/c1ccc(Br)o1)/C(=C/c1ccc([N+](=O)[O-])cc1)NC(=O)c1ccccc1 | -60.1
25 | Cc1ccc(S(=O)(=O)NCC(=O)OCc2cc(=O)oc3c(C)c(C)ccc23)cc1C | -16.7
26 | COc1ccc(N(C(C)C(=O)N/N=C/c2ccc(OC)c(OC)c2)S(C)(=O)=O)cc1 (stereo not drawn) | 5.24
27 | O=C(Nc1ccc2c(c1)OCO2)N1CCN(C/C=C/c2ccccc2)CC1 | -15.4

Row | SMILES | hERG current change (%, negative = inhibition) at 10uM [%]
28 | O=C(Nc1ccccc1C(=O)OCC(=O)N1CCc2ccccc2C1)c1ccco1 | -30.9
29 | CCCCN(CCCC)CC(O)COc1ccc(Br)cc1 (stereo not drawn) | -74.4
30 | COC(=O)c1ccc(-c2ccco2)n1Cc1ccccc1Cl | -1.48
31 | CN(c1ccccc1)S(=O)(=O)c1cccc(NC(=O)CN2CCCc3ccccc32)c1 | -2.81
32 | COc1cc(/C=C/c2cccc[n+]2C)ccc1OCC(=O)Nc1ccccc1.[I-] | 8.86
33 | CCOc1ccccc1NC(=O)c1ccc(Cl)c(NC(=O)CC(c2ccccc2)c2ccccc2)c1 | 2.16
34 | Cc1cccc(C(=O)NNC(=O)c2csc(N3CCOCC3)n2)c1C | -9.89
35 | O=C(CNC(=O)Cc1ccccc1)NCC(=O)OCc1ccc(C(=O)c2ccccc2)cc1 | -5.33
36 | Cn1cc([N+](=O)[O-])c(C(=O)N/N=C/c2cc3c(cc2Br)OCO3)n1 | 3.63
37 | CCCc1cc(=O)[nH]c(-n2[nH]c3c(c2=O)CCCC3)n1 | 13.9
38 | O=c1cc(Nc2ccc3c(c2)OCCO3)[nH]c(=O)n1-c1ccc(Br)cc1 | 14.3
39 | CC(C)CCNC(=O)c1ccc2c(SCC(=O)O)c3c(nc2c1)CCCC3 | -2.6
40 | Cc1ccc(S(=O)(=O)N2CCN(C(=O)c3cccc(-n4cccc4)c3)CC2)cc1 | -51.3
41 | COCCN(CC(=O)Nc1cc(Cl)ccc1-n1cncn1)Cc1nc2ccccc2c(=O)[nH]1 | -43
42 | CCCCC(c1nnnn1C1CCCC1)N1CCN(C2CCCC2)CC1.Cl (stereo not drawn) | -85.6
43 | COc1ccc(C(=O)NC(=S)Nc2ccc3[nH]c(=O)[nH]c3c2)c(OC)c1 | 5.35
44 | Cc1cc(Cl)ccc1OCc1cn2cccnc2n1 | -17.5
45 | O=C(c1ccc(Br)o1)N1CCN(c2ncccn2)CC1 | 0.956
46 | F[B-](F)(F)F.OCC[NH+]=c1cc(-c2ccccc2)oc2ccc(Cl)cc12 | -71.3
47 | CCOC(=O)C1CCCN(CCC(C)c2ccccc2)C1 (stereo not drawn) | -36.5
48 | O=C(c1ccc(Cl)cc1)C1CCN(C(=O)NC2CCCCC2)CC1 | -6.29
49 | CCOc1ccc2oc(C(=O)NCC3CCCO3)c(C)c2c1 (stereo not drawn) | 11
50 | CCCS(=O)(=O)N1CCN(Cc2ccncc2)CC1.O=C(O)C(=O)O | 10.8
51 | CCC(=O)N1CCN(c2nnc(-c3ccccc3)c3ccccc23)CC1 | -13.5
52 | Cc1ccc(CC(=O)Nc2ccc([N+](=O)[O-])cc2C)cc1 | 0.803
53 | Cn1c(-c2ccccc2)cnc1NCc1cc(Cl)ccc1O | 19.9
54 | Cc1ccccc1CN1C2=NCCCN2c2ccccc21.Cl | -68
